Target: AMP-activated protein kinase, AMPK (Homo sapiens) (UniProt P54646+O43741+P54619+Q9UGJ0+Q9Y478+Q13131+Q9UGI9)
Test: AMP-dependent Kinase enzyme assay. An in vitro enzyme assay that detects ADP turnover that is directly proportional to AMPK activity. This uses naive AMPK that is activated during the assay with MK-8722
Assay type: functional
Design: scale not given: direction of the effect not stated beside the values
Conditions: 30 µM

SMILES	Percent Effect
Cc1cc(C(F)F)nn1CC(=O)NCc1nccn1C	5.16%
O=C1CCCCN1CCc1nc(C2(c3ccc(F)cc3)CCOC2)no1 (stereo not given)	0.752%
CN(C)c1nc(N)nc(CN2CCC(c3nc4ccccc4o3)CC2)n1	-11.3%
CCC(NC(=O)c1cc(NC(C)=O)ccc1Cl)c1cc(C)ccn1 (stereo not given)	2.39%
CCC1(CC)CC(=O)N(CC(O)c2ccc(Cl)cc2)C1=O (stereo not given)	7.86%
CCC(C)Oc1ccc(CNCCNC(C)=O)cc1Cl (stereo not given)	-6.19%
Cc1cccc(C(=O)N2CC(=O)N(c3ccccc3Cl)CC2C)n1 (stereo not given)	20.1%
Cc1cc(=O)[nH]c(=O)n1Cc1ccccc1	1.77%
Cc1nn(C)c(C)c1C1COCCN1C(=O)CSC(C)(C)C (stereo not given)	-7.18%
Cc1nn(C)c(C)c1C1CCCN1C(=O)c1ccc(C(N)=O)s1 (stereo not given)	-0.19%
Cc1ccc(S(=O)(=O)N(CCO)C2CC2)cc1N(C)C	-7.34%
O=C1CC2(CCN(Cc3ccc(-c4ccccc4)s3)C2)C(=O)N1 (stereo not given)	84.9%
CCC[C@H]1CN(c2cncc(C(=O)N3CCCCC3)n2)C[C@@H]1N(C)C	14.2%
CS(=O)(=O)c1ccc(Cl)c(NC(=O)NCCC2=CCCCC2)c1	3.49%
NC(=O)N1CCCCCC1C1CCN(c2nccc(C(F)(F)F)n2)CC1 (stereo not given)	-5.81%
CCc1oc(C(=O)NCCSc2ncn[nH]2)cc1CN1CCCC1	1.9%
CC(=O)N[C@H]1CCN(C(=O)c2cc(Cn3cnc4ccccc43)[nH]n2)C1	-3.06%
COCCC(=O)N(CCC#N)c1ccc(C)c(C)c1	-6.74%
CN(CCNC(=O)Nc1nccs1)Cc1ccc(F)cc1	-0.57%
Cn1ncc2c(N[C@@H]3C[C@@H]4CC[C@H]3C4)nc(-c3ccncc3)nc21	12.7%

SMILES	Percent Effect
COc1cccc(C(=O)N2CCN(C(=O)CCCc3cn[nH]c3)CC2)c1	-1.35%
CCc1nc(CCNc2ncccn2)sc1C	-7.35%
Cc1nnc(NC(=O)NCCCN2CCC(C(N)=O)CC2)s1	5.59%
Cc1cc(CN(C)Cc2csc(-c3cccs3)n2)n[nH]1	6.79%
O=C(NCC1CCS(=O)(=O)C1)N(Cc1ccccn1)C1CC1 (stereo not given)	-6.01%
COc1ccc(NC(=O)c2cnc(C3CCN(C(C)=O)C3)nc2C)cc1 (stereo not given)	-1.66%
COc1ccc(N2CCN(Cc3noc(CC(C)C)n3)C(C)C2=O)cc1 (stereo not given)	0.845%
COc1ccccc1CN(Cc1nc(C)no1)C1CC1	6.47%
O=C(Cn1nc2ccccc2n1)N1CCCC(O)(CO)C1 (stereo not given)	-6.31%
CC(C)C[C@@H](N)C(=O)N(C)Cc1csc(C(C)C)n1	-10.4%
CCc1nc(CCNc2ncccc2S(N)(=O)=O)sc1C	-3.81%
COC(=O)CSCc1nc(-c2ccc(Cl)cc2)no1	-4.75%
OCc1csc(N2C[C@@H](CN3CCCCCC3)[C@@H](CO)C2)n1	-3.32%
Cc1ccc(NC(=O)NCCn2cnc(C)c(C)c2=O)cc1F	1.89%
CSCC(=O)N1CCN(CC(O)C(C)(C)C)CC1 (stereo not given)	-3.62%
O=C(NCc1cc(Br)cs1)Nc1cn[nH]c1	-0.469%
CCC1c2ccccc2CCN1CCCS(C)(=O)=O (stereo not given)	-1.94%
CCc1oc(C(=O)OC)cc1Cn1cccc(C(F)(F)F)c1=O	6.73%
CCc1nnc(CNC(=O)CCC2CCCN(C)C2)s1 (stereo not given)	-1.32%
CN(C)C(=O)CN1CCN(c2cc(N3CCCC3CO)ncn2)CC1 (stereo not given)	-0.698%

Source: ChEMBL document CHEMBL3988442, “University of Dundee, Small-Polar-MMV Screening Library” (2021)
